In PubChem BioAssay AID624125 (The Scripps Research Institute Molecular Screening Center, 2012):
In all, about 360,000 compounds went through this assay and about 2,600 (0.72%) were called active.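 Rule for the calls: active = inhibition above its plate's cutoff, the mean inhibition of sample wells plus 3 SD (cut at about 27% in these data); inactive = the rest.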 The sample as a whole holds a higher share of actives than the screen did.

molecular target: Muscarinic acetylcholine receptor M4 (Homo sapiens) (UniProt P08173); assay: CHRM4 blockers of acetylcholine calcium response – CHO cells, Fluo-8 calcium fluorescence, primary screen (AID 624125); settings: CHO-hM4 cells, ACh EC80, Fluo-8 calcium fluorescence; at 3 µM; active compounds read high;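 note: 0% = acetylcholine EC80 with DMSO and 100% = DMSO without agonist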
Sequence (P08173 whole entry, looked up): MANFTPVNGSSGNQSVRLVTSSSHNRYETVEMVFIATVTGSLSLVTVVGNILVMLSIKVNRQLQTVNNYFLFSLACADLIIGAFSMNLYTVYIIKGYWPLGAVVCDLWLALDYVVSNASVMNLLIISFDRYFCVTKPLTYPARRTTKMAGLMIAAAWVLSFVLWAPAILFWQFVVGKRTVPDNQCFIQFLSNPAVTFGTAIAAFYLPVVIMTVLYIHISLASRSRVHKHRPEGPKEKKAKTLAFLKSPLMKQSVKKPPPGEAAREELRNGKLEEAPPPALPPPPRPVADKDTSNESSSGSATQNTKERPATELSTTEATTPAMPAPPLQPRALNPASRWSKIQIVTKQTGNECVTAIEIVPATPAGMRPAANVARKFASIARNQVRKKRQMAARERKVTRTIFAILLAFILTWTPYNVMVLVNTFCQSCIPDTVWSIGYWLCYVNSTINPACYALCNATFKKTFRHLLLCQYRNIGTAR

Structure (SMILES) | inhibition
Cc1cc(S(=O)(=O)N2CCOCC2)ccc1OCC(=O)Nc1cccc(C(F)(F)F)c1 | 14.2% (inactive)
CCCOc1ccc(F)cc1-c1cc(C(=O)Nc2ccc(F)c(Cl)c2)[nH]n1 | 28% (active)
O=C(CSc1nc2ccccc2o1)N1c2ccccc2Sc2ccc(Cl)cc21 | -3.42% (inactive)
CCc1nc2c(OCc3ccccc3)cccn2c1N(C)C(=O)c1ccco1 | 8.33% (inactive)
Cn1c(CCC(=O)Nc2ccccc2F)nnc1SCC(=O)Nc1ccccc1Cl | -10.1% (inactive)
Fc1ccccc1COc1ccccc1CNCc1ccncc1 | -4.74% (inactive)
CCOc1ccccc1NC(=S)C(=C([O-])c1ccc2c(c1)OCCO2)[n+]1ccc(CC)cc1 | -1.01% (inactive)
Cc1ccc(CNC(=O)Cn2cnc(S(=O)(=O)N3CCCCC3)c2)o1 | -2.52% (inactive)
O=C(C[C@H]1C/C=C\C[C@@H](NC(=O)OCC2c3ccccc3-c3ccccc32)C(=O)O[C@@H](c2ccccc2)CNC1=O)N[C@H](CO)Cc1ccccc1 | -3.13% (inactive)
CCc1cc(C(=O)OC)c(NC(=O)CC2Sc3ccc(C(F)(F)F)cc3NC2=O)s1 (stereo not given) | 0.19% (inactive)
COc1ccc(S(=O)(=O)NC2(C(F)(F)F)N=C3SCCN3C2=O)cc1 (stereo not given) | -9.21% (inactive)
CCCOc1ccc(F)cc1-c1cc(C(=O)Nc2ccc(F)cc2)[nH]n1 | -2.62% (inactive)
Cc1ccc(NC(=O)CN2CCc3ccccc3C2)cc1C | 1.35% (inactive)
COCCn1c(C)cc(C(=O)CN2c3cccc4cccc(c34)S2(=O)=O)c1C | -7.15% (inactive)
Clc1cc(NC2CCCCC2)ncn1 | 98.6% (active)
O=C(CN1CCOc2ccccc21)N1CCC(Cc2ccccc2)CC1 | -1.37% (inactive)
Cc1ccc(NC(=O)C(C)OC(=O)C2CC3CCCC(C2)C3=O)cc1S(=O)(=O)N1CCOCC1 (stereo not given) | -3.85% (inactive)
CN1CCN(S(=O)(=O)c2cccc(C(=O)N3CCc4ccccc43)c2)CC1 | 3.72% (inactive)
CCCCC(=O)NNC(=S)NC(=O)C(c1ccccc1)c1ccccc1 | 59.9% (active)
CN(Cc1c(F)cccc1Cl)S(=O)(=O)c1cccs1 | -12.9% (inactive)
CCn1c2ccccc2c2cc(NC(=S)N3CCOCC3)ccc21 | 3.52% (inactive)
CC(C)(C)N(CC#CCC(O)(c1ccccc1)C1CCCC1)CCO (stereo not given) | 31.3% (active)
CC1CCCN(c2ccc(C(=O)NCCc3ccccc3)cn2)C1 (stereo not given) | -4.49% (inactive)

Structure (SMILES) | inhibition
Cc1c(CN2CCCC(C(=O)c3cccc(Cl)c3)C2)c(=O)n(-c2ccccc2)n1C (stereo not given) | 7.63% (inactive)
COC(=O)[C@@]12CCCN1[C@H](c1ccc(-c3ccc(F)cc3)c(OC)c1)[C@H]1C(=O)N(C)C(=O)[C@H]12 | 0.47% (inactive)
O=C(Nc1ccccc1C(=O)N1CCOCC1)c1ccc(Cl)cc1 | -14.3% (inactive)
COc1ccccc1CSc1ncc(-c2ccc([N+](=O)[O-])cc2)[nH]1 | -1.68% (inactive)
Cc1ccc(OCCNC(=O)CCNS(=O)(=O)c2ccc(Br)cc2)cc1 | -11.5% (inactive)
CN(CC(=O)Nc1ccc(S(=O)(=O)N2CCCC2)cc1)Cc1ccc(Cl)c(Cl)c1 | 4.23% (inactive)
O=C(NCCc1ccccc1)c1ccc2c(c1)N(Cc1ccccc1)CCS2 | 35% (active)
CCCC(C(=O)OCCN(CC)CC)(c1ccccc1)c1ccccc1 | 42.8% (active)
Cc1cc2cc(CNC(=O)c3cccs3)ccc2[nH]1 | -4.44% (inactive)
COC(=O)c1ccccc1Sc1c(/C=N/OCc2ccc(Cl)cc2)c(C(F)(F)F)nn1C | -7.11% (inactive)
Cc1ccc(S(=O)(=O)N2CCN(C(=O)COC(=O)CNC(=O)c3ccc(C(C)(C)C)cc3)CC2)c(C)c1 | 1.62% (inactive)
Fc1cccc(Cc2c(-c3ccc(Cl)cc3)nc3ccc(Cl)cn23)c1 | -24.1% (inactive)
Cc1ccccc1C(OCCN(C)C)C1CCCCC1 (stereo not given) | 83% (active)
COc1ccccc1C(=O)NC(=O)COC(=O)c1ccco1 | -3.72% (inactive)
C=C(C)c1cccc(C(C)(C)NC(=O)NC2CCCC2)c1 | 4.8% (inactive)
Cc1nn(-c2ccccc2)c2c1c(C)c(CCC(=O)NCC1CCCO1)c(=O)n2C (stereo not given) | -9.84% (inactive)
COc1ccc(OCCCCN2CCC(C)CC2)cc1 | 9.1% (inactive)
CCOC(=O)CCCCCC(=O)Nc1ccc2c(c1)CC(=O)N([C@@H](C)CO)C[C@H](C)[C@@H](CN(C)Cc1ccccc1)O2 | -3.74% (inactive)
O=C(COC(=O)c1ccc(S(=O)(=O)Nc2ccccc2)cc1)NCC1CCCO1 (stereo not given) | 0.71% (inactive)
NC1=NC(=O)S/C1=C\c1ccc(O)cc1 | 0.37% (inactive)
COc1ccc(CC(=O)Nc2c3c(nn2-c2cccc(Cl)c2)CS(=O)C3)cc1 (stereo not given) | 3.64% (inactive)
CCC(Sc1nncn1C)C(=O)Nc1nnc(-c2ccc(Cl)cc2)s1 (stereo not given) | -32.3% (inactive)
CCC(Oc1ccccc1)C(=O)NCc1cccnc1 (stereo not given) | -2.11% (inactive)

Structure (SMILES) | inhibition
Cc1ccc(N(Cc2ccc(C(=O)Nc3ccccc3C(=O)NCc3ccco3)cc2)S(C)(=O)=O)cc1C | 39.7% (active)
CC(=O)c1c(C)[nH]c(C(=O)OCC(=O)Nc2c(C)cccc2C)c1C | 4.68% (inactive)
Cn1cccc1C(=O)N1CCc2ccccc2C1 | 10.4% (inactive)
CN=C1C=C/C(=N/N=c2\ccn(O)cc2C)C=C1C | 11.9% (inactive)
O=C(Nc1ccc(F)cc1)c1cc2c(s1)CCCC2 | 1.82% (inactive)
COc1ccc(C(=O)O)cc1S(=O)(=O)NCc1cccnc1 | -5.56% (inactive)
CCCCNc1c(-c2cccc(Sc3ccc(OC)cc3)c2)nc2ccccn12 | 48.5% (active)
CN(C)CCOC1c2ccccc2-c2ccccc21 | 3.09% (inactive)
Cc1n[nH]c(=O)n1-c1ccc(Oc2ccccc2)cc1 | -7.75% (inactive)
CN(C)CC/C=C1\c2ccccc2CSc2ccccc21 | 83% (active)
Cc1cc(OCCN2CCCC2)cc(C(C)C)c1 | 33% (active)
C=C(C)c1cccc(C(C)(C)NC(=O)NCCN(CC)CC)c1 | 61.6% (active)
CC1(C)Cc2cccc(OCC(=O)N3CCN(c4ccc([N+](=O)[O-])cc4)CC3)c2O1 | -2.84% (inactive)
Cc1cc(=O)n2nc(N3CCCC3C(=O)NCCCN3CC(C)CC(C)C3)sc2n1 (stereo not given) | -11.3% (inactive)
CCc1ccccc1NC(=O)CN(C)C(=O)COc1ccc(C)nc1[N+](=O)[O-] | -2.74% (inactive)
Cc1cccc(-n2c(O)c(C=Nc3ccccc3N)c(=O)[nH]c2=O)c1 | 4.12% (inactive)
CC(=O)OC(COc1ccc(F)cc1)Cn1cnc2ccccc21 (stereo not given) | 11.2% (inactive)
O=C(Nc1ccc2c(c1)OCCO2)C(C1CC1)N1CCC(Cc2ccccc2)CC1 (stereo not given) | 28.2% (active)
CC12CN(Cc3ccccc3)CC(C)(CN(Cc3ccccc3)C1)C2=NO | 31.4% (active)
CCCCCCn1c(=O)n2n(c1=O)C[C@]1(OC(=O)NCc3ccc(OC)c(OC)c3)CN(S(=O)(=O)c3ccc(C)cc3)C[C@]1(O)C2 | -8.79% (inactive)
COC(=O)[C@@H](NC(=O)Nc1cc(Cl)ccc1C)C(C)C | 8.25% (inactive)
Cc1nc2sc(C(=O)c3ccccc3)c(N)c2c2c1CCCC2 | 29.8% (active)
OCCC1CN(Cc2cccc(O)c2)CCN1CCc1ccccc1 (stereo not given) | -6.17% (inactive)

Structure (SMILES) | inhibition
Cc1ccc(OCCCC(=O)N2CCOCC2)c(C)c1 | -1.8% (inactive)
CCc1ccccc1NC(=O)NCCN1CCCCC1 | 4.05% (inactive)
CCCOc1ccccc1C(=O)NCCCC(=O)O | -1.85% (inactive)
CC(C)c1ccc(-c2noc(C3CCCN(S(C)(=O)=O)C3)n2)cc1 (stereo not given) | -17.6% (inactive)
COc1ccc(CN2CCN(Cc3cn(C)nc3-c3ccccc3)CC2CCO)c(C)c1C (stereo not given) | -2.82% (inactive)
CCOC(=O)C1=CC[C@@H](c2ccccc2)N(S(=O)(=O)c2ccc(C)cc2)[C@H]1c1ccc(CC)cc1 | -16.5% (inactive)
CC12CCCCC1=CC(=O)CC2 (stereo not given) | 2.52% (inactive)
COc1cc(C(=O)NCc2ccc(-n3cccc3)cc2)cc(OC)c1OC | 9.05% (inactive)
CC(Sc1nncn1C)C(=O)Nc1cc(C(F)(F)F)ccc1N1CCOCC1 (stereo not given) | -5.32% (inactive)
CCc1cc2c(NC3CCCC3)ncnc2s1 | 11.2% (inactive)
C#CC(CCN1CCCCC1)(OC)c1ccccc1 (stereo not given) | 44.6% (active)
CCOC(=O)CSc1nnc(NC(=O)C2CC(=O)N(c3ccc(F)cc3)C2)s1 (stereo not given) | 5.76% (inactive)
COc1cc(/C=C(\C#N)C(=O)Nc2ccc3ccccc3c2)c([N+](=O)[O-])cc1OC | 28.5% (active)
Cc1cc(C)cc(C(=O)N(CCc2ccccc2)C2=CC3CCC(C2)N3C)c1 (stereo not given) | 2.44% (inactive)
COc1ccc([C@H]2C[C@@H](n3cc(COC(=O)c4ccccc4)nn3)[C@H](O)CN2C(=O)c2cccs2)cc1 | -7.8% (inactive)
Cc1cc2c(cc1C)N(Cc1ccccc1)C1=NCCCN12 | 10.6% (inactive)
Cn1c(CC(=O)Nc2ccc(F)cc2)nnc1SCC(=O)NC1CCCCC1 | -3.82% (inactive)
COc1ccccc1C(CNC(=O)c1cccc(S(=O)(=O)Nc2ccc(F)cc2)c1)N(C)C (stereo not given) | 48.7% (active)
COc1ccc(-c2nc(N)sc2C2(O)C(=O)Nc3c(Br)cc(F)cc32)cc1OC (stereo not given) | -0.95% (inactive)
COC(=O)c1cc(S(=O)(=O)N2CCC(C(N)=O)CC2)oc1C | -3.75% (inactive)
O=C(NCc1ccc2c(c1)OCO2)C1CCCN(S(=O)(=O)c2cccs2)C1 (stereo not given) | -10.7% (inactive)
